The values below come from ChEMBL document CHEMBL3988442, “University of Dundee, Small-Polar-MMV Screening Library” (2021).

For some of these results: Entries with a potency or affinity are not part of this list.

Design in all cases: scale not given: direction of the effect not stated beside the values
Assay [1] has as its target Protein translocase subunit SecA (Escherichia coli (strain K12)) (UniProt P10408). In words: Assay to Identify E. coli SecA ATPase Inhibitors. The format is functional. As to conditions: 30 µM.
The target of assay [2] is T1, Ubiquitin-activating enzyme e1, putative (Leishmania donovani (strain BPK282A1)) (UniProt E9BSI1).
T1 sequence (whole entry): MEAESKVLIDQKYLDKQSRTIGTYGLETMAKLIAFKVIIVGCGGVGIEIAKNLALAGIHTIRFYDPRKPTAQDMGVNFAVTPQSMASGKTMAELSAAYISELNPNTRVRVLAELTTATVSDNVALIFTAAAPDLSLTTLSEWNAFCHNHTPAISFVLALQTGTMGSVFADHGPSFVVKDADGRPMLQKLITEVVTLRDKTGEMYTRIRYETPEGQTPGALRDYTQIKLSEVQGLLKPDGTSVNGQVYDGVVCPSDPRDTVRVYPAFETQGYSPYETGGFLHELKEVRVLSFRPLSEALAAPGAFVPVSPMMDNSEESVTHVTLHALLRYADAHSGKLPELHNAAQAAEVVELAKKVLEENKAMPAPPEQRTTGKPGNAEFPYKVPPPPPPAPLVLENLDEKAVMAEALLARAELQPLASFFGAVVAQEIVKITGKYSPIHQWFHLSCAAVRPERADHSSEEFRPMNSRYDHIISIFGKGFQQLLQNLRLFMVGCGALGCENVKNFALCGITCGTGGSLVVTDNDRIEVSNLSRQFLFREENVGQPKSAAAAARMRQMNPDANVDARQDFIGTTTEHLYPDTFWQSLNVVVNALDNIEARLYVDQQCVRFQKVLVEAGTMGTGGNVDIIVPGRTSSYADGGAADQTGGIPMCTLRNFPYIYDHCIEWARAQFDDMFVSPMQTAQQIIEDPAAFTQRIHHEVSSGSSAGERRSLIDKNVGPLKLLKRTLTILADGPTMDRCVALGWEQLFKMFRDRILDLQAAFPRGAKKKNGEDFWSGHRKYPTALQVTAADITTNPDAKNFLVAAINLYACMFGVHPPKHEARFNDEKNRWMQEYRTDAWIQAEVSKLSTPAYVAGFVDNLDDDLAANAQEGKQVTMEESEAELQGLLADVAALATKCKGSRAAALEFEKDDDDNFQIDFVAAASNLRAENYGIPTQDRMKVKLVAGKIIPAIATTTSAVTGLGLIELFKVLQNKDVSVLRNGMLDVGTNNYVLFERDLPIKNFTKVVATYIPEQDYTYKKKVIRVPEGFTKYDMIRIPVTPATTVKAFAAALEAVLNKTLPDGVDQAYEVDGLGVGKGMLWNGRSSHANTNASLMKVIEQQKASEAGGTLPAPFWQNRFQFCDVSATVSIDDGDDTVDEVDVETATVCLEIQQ
In words: Leishmania donovani Ubiquitin Activating Enzyme (LdE1). As to conditions: 30 µM. The assay is classed as functional.

The target of assay [3] is AMP-activated protein kinase, AMPK (Homo sapiens) (UniProt P54646+O43741+P54619+Q9UGJ0+Q9Y478+Q13131+Q9UGI9). Put plainly: AMP-dependent Kinase enzyme assay. An in vitro enzyme assay that detects ADP turnover that is directly proportional to AMPK activity. This uses naive AMPK that is activated during the assay with MK-8722. The format is functional. To be noted: 30 µM.

In assay [4] the target is Sialic acid-binding Ig-like lectin 9 (Homo sapiens) (UniProt Q9Y336). In words: Hs-Siglec9 ALPHAscreen SOP 20170721. As to conditions: 10 µM. Background: Alpha assays give light when donor and acceptor beads are brought close together.
Chain of Sialic acid-binding Ig-like lectin 9 (Homo sapiens) (Q9Y336 whole entry): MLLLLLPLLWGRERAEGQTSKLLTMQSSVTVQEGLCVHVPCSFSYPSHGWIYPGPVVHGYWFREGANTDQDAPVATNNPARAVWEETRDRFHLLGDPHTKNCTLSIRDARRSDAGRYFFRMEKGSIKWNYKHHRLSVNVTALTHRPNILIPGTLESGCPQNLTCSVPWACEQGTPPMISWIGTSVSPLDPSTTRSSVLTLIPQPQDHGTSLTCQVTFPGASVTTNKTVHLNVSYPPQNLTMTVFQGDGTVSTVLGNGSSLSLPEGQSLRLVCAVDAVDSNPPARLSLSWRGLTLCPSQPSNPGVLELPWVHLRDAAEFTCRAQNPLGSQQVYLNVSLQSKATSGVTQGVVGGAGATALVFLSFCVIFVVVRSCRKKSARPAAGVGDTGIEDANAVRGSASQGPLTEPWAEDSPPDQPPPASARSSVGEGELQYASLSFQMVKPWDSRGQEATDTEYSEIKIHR
Assay [5] deals with Trypanosoma cruzi. In words: Trypanosoma cruzi phosphomannomutase and mannose-1-phosphate guanylyltransferase assay. The assay is classed as functional. To be noted: 10 µM.
In assay [6] the target is T2, Arginase-2, mitochondrial (Homo sapiens) (UniProt P78540).
T2 sequence (whole entry): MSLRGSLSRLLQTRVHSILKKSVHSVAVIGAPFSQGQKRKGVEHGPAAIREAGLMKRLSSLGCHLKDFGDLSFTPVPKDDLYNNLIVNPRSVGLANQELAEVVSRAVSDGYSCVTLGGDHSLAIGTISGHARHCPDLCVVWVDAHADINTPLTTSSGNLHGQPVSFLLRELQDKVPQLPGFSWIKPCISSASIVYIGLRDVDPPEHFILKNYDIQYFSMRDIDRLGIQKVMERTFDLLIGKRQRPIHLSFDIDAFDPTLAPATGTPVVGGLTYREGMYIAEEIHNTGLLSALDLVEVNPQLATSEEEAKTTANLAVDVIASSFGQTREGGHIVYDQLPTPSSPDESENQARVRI
In words: in vitro enzyme assay to detect the production of urea directly proportional to the activity of Arginase II. Also: in the data most compounds retested in dose-response had high values. The format is functional. To be noted: 33.3 µM.

Assay [7] addresses T3, Proteasome subunit beta (Trypanosoma cruzi) (UniProt O96673).
T3 sequence (whole entry): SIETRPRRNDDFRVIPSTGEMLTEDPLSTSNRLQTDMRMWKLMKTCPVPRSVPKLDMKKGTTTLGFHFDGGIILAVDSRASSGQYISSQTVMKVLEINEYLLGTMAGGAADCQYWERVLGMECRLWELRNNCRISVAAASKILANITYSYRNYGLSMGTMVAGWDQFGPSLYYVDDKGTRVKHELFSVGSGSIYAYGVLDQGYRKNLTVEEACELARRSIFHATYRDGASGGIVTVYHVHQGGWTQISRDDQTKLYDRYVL
Put plainly: Trypanosoma cruzi proteasome chymotrypsin-like activity (TcProtChymo) assay. Also: in the data most compounds retested in dose-response had high values. The format is functional. As to conditions: 9.37 µM.

The species named for assay [8] is Homo sapiens. Put plainly: To identify inhibition of the IFN signalling (Jak-Stat) pathway via expression of an eGFP reporter gene under the control of an IFN-stimulated response element (ISRE) containing MxA promoter. The assay is classed as functional. To be noted: 30 µM. In general terms: Reporter assays use an easily measured gene product as a stand-in for the process of interest.

Assay [9] addresses T4, Tyrosyl-tRNA synthetase, putative (Trypanosoma cruzi (strain CL Brener)) (UniProt Q4DSP6).
T4 sequence (whole entry): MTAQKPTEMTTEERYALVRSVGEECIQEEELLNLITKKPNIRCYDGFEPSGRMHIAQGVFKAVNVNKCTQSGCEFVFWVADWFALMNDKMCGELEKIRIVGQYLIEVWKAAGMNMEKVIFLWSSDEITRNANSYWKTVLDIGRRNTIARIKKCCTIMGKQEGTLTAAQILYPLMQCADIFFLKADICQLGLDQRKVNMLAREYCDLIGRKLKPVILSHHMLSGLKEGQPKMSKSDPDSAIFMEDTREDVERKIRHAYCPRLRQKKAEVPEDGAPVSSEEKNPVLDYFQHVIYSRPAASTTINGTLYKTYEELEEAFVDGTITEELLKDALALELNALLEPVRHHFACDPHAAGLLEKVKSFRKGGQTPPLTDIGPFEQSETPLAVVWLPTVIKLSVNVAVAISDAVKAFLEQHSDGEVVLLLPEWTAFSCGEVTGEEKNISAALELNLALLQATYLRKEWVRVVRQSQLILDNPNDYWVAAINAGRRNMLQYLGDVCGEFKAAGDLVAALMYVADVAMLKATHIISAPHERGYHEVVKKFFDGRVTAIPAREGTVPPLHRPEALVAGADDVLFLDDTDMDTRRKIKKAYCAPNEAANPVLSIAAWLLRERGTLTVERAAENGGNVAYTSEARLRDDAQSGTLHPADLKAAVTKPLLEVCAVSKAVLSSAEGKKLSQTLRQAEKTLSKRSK
In words: Trypanosoma cruzi tyrosyl tRNA synthetase (TcYRS) _High Tyrosine SOP. Also: in the data most compounds retested in dose-response had high values. The assay is classed as functional. To be noted: 30 µM.

The target in assay [10] is T4, Tyrosyl-tRNA synthetase, putative (Trypanosoma cruzi (strain CL Brener)). Put plainly: Trypanosoma cruzi tyrosyl tRNA synthetase (TcYRS) SOP. To be noted: 30 µM. The format is functional.
The target of assay [11] is Chromo domain-containing protein 1 (Saccharomyces cerevisiae (strain ATCC 204508 / S288c) (Baker's yeast)) (UniProt P32657). Put plainly: ScCHD-1 Enzyme Inhibition Assay. Also: in the data most compounds retested in dose-response had high values. The assay is classed as functional. As to conditions: 30 µM.
Chain of Chromo domain-containing protein 1 (Saccharomyces cerevisiae (strain ATCC 204508 / S288c) (Baker's yeast)) (P32657 whole entry, the tested form may be a part): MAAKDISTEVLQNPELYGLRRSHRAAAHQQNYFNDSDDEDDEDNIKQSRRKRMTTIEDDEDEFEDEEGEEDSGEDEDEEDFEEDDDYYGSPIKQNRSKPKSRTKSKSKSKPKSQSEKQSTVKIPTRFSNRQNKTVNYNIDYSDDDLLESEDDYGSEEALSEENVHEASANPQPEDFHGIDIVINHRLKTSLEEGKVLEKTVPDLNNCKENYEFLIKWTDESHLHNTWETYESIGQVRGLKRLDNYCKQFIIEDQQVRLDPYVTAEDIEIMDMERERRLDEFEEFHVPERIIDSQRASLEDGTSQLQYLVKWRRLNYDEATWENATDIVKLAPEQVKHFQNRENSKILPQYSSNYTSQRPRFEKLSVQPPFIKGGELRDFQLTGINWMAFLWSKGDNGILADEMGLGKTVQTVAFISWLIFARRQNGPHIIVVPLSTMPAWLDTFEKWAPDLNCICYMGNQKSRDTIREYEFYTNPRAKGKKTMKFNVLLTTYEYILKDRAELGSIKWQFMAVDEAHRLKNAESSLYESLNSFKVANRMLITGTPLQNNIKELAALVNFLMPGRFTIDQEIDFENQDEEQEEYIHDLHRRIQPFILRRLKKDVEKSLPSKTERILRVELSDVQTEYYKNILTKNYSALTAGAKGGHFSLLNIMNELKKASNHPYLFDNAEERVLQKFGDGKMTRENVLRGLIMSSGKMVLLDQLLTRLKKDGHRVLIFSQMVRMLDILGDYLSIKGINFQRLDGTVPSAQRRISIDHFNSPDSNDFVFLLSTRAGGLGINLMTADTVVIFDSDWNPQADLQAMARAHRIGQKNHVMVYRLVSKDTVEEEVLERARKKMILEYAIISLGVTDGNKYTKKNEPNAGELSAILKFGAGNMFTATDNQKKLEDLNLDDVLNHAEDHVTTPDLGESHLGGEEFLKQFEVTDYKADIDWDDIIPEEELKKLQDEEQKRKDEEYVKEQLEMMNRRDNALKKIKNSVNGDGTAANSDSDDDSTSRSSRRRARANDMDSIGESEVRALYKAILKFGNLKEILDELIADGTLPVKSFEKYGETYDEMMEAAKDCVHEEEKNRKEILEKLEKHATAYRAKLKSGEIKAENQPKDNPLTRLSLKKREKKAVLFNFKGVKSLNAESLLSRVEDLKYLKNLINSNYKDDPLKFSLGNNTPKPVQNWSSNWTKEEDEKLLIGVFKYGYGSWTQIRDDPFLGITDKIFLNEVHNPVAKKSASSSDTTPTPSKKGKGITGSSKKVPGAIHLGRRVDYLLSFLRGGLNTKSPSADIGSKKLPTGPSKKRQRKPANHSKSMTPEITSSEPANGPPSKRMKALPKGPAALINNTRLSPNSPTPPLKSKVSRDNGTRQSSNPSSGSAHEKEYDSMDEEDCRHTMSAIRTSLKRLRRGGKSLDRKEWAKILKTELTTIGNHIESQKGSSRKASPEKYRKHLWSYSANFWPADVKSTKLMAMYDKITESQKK

Chain of Protein translocase subunit SecA (Escherichia coli (strain K12)) (P10408 whole entry): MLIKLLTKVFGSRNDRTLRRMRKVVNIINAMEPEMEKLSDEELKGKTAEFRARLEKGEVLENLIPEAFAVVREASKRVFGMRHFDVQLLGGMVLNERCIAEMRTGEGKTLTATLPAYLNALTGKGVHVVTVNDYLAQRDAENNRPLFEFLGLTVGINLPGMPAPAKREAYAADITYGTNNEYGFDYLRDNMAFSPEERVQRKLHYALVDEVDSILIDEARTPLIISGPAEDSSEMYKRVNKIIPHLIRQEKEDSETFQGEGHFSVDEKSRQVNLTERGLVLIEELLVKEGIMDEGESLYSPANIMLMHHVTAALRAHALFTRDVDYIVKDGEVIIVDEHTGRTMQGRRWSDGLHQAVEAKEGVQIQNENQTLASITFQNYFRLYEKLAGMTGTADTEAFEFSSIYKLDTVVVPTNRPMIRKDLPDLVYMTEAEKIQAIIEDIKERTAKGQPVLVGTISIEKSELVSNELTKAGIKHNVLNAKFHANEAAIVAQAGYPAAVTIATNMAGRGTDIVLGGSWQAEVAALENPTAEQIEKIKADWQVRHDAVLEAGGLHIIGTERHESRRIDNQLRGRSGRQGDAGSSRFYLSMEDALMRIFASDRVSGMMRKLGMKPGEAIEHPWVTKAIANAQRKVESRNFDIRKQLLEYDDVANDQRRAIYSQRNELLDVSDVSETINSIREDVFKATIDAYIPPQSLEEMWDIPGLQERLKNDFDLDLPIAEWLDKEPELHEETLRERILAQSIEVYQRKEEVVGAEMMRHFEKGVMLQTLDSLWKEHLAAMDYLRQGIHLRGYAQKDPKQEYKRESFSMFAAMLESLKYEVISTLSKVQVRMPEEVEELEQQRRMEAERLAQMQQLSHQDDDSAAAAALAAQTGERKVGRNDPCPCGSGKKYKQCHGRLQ

Regarding `Cc1cccc(C(=O)N2CCN(S(C)(=O)=O)[C@@H](C)C2)c1C`, the Percent Effect in [1] is -5.53%; in assay [2], -2.74%; in [3] it was 15.2%; in assay [4], -4.05%; in [5], -1.57%; in [6], -2.27%. Besides, the Percent Effect was found to be 0.71% in [7]; 9.6% in [8]; 0% in assay [9]; 0% in [10]; 0.913% in assay [11].
As for `Cc1cc(N2CCC(N(C)C(=O)c3ccccc3)CC2)nc(C)n1`, the Percent Effect in assay [1] is -2.59%; in assay [2], 19.2%; in assay [3], 2.37%; in assay [4], 4.5%; in assay [5], 5.09%; in assay [6], 10.4%. The Percent Effect in [7] was 11.4%; in assay [8], 29.3%; in [9] it was 7.53%; in assay [10], 17.5%; in assay [11] it was -8.12%.
For the molecule `O=C(CSc1ccccc1Cl)NS(=O)(=O)c1ccc2c(c1)OCCO2`, the Percent Effect in assay [1] is -4.83%; in assay [2], -21.1%; in [3] it was 27.8%; in assay [4], 4.23%; in assay [5], 1.69%; in assay [6], -1.15%. In addition, the Percent Effect in assay [7] is 9.69%; in assay [8] it was 4.4%; in assay [9] it was -15.2%; in [10] it was -12.2%; in assay [11], -10.3%.
`COC(=O)CCc1c(C)nn(-c2nc(C)cc(=O)[nH]2)c1C`: the Percent Effect in assay [1] is 2.99%; in assay [2], 15.6%; in assay [3], 14.8%; in assay [4], -8.75%; in [5], -3.06%; in assay [6] it was 0.645%. The Percent Effect in assay [7] is 4.87%; in assay [8], 25.4%; in [9], 7.41%; in [10] it was 11.5%; in assay [11], -5.54%.
`Fc1ccc(-c2cnc(CN3CCCC3Cn3cccn3)o2)cc1` (stereo unspecified): the Percent Effect was -4.06% in assay [1]; 7.59% in assay [2]; -2.14% in assay [3]; -12.9% in assay [4]; -4.82% in assay [5]; 7.22% in assay [6]. Also, the Percent Effect in [7] is 12.7%; in [8], 24.8%; in assay [9], 2.46%; in [10], 13.9%; in assay [11] it was -1.62%.
`Cc1ccc(C#N)c(N2CCC(c3nccn3Cc3cscn3)CC2)n1`: the Percent Effect in [1] is -1.6%; in assay [2], 10.7%; in assay [3], -4.04%; in [4], 15.7%; in assay [5] it was 5.75%; in assay [6] it was 9.38%. Also, the Percent Effect was 13.2% in [7]; 3.33% in assay [8]; 4.92% in [9]; 16.1% in [10]; -7.28% in assay [11].
Turning to `CC(C)Sc1ncccc1C(=O)NCc1ccc(CS(C)(=O)=O)cc1`, the Percent Effect in assay [1] was -4.04%; in assay [2], 13.9%; in assay [3], 0.323%; in assay [4] it was -3.32%; in [5], -1.74%; in [6], 4.09%. The Percent Effect is 18% in assay [7]; 18.1% in assay [8]; 4.17% in assay [9]; 5.06% in assay [10]; -15.6% in assay [11].
For the molecule `Cc1ccc(C(CNCC2CC2)N2CCOCC2)s1` (stereo unspecified), the Percent Effect in assay [1] was 4.94%; in [2], 8.11%; in assay [3], -0.221%; in assay [4], 3.49%; in [5] it was -6.05%; in [6], 1.67%. In addition, the Percent Effect in assay [7] was 11.9%; in assay [8] it was 26.7%; in [9] it was 9.9%; in [10], 8.54%; in assay [11], -6.06%.
Regarding `CCN(c1ccc(C(=O)N2CCCC2)cc1)S(=O)(=O)CC`, the Percent Effect is 2.05% in assay [1]; -1.39% in [2]; 3.96% in [3]; -5.1% in assay [4]; -0.486% in [5]; 1.32% in [6]. Also, the Percent Effect is 2.46% in assay [7]; -27.1% in assay [8]; 1.05% in [9]; 0% in assay [10]; 2.93% in assay [11].
For the molecule `COCCOCC(=O)Nc1ccc(C)cc1F`, the Percent Effect in assay [1] is -1.36%; in assay [2], 2.63%; in assay [3] it was 5.59%; in assay [4], -0.498%; in [5] it was 3.21%; in [6], 0%. Moreover, the Percent Effect in [7] was 9.11%; in assay [8], -16.7%; in assay [9] it was 2.13%; in assay [10] it was 2.6%; in assay [11], 2.83%.
For the molecule `CC(CN1CCOCC1)NCc1nncn1C1CCCCC1` (stereo unspecified), the Percent Effect in assay [1] was -2.55%; in [2] it was 1.39%; in [3] it was -4.5%; in assay [4] it was -12%; in [5] it was -5.54%; in [6], 3.09%. In addition, the Percent Effect in assay [7] was 9.65%; in [8] it was -2.46%; in assay [9] it was 6.32%; in [10], 5.13%; in [11], -1.99%.
